Here are results for nine compounds from PubChem BioAssay (NCATS).

Experiment [1] concerns the target Ubiquitin carboxyl-terminal hydrolase 1 (Homo sapiens) (UniProt O94782). Kind of experiment: Inhibitors of USP1/UAF1: Pilot qHTS (AID 504865; active = well fitted inhibition curve with a large enough effect; note: nearly all actives have a fitted effect of over 35% in size; note: potency is the fitted concentration of half-maximal effect). In outline:
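USP1/UAF1 complex (1nM) preincubated with compound 15 min at room temperature, then Ub-Rho substrate (150nM final) added. Fluorescence read kinetically at 480/540 nm, 6 reads every 60 seconds. Buffer: 50mM HEPES pH 7.8, 0.5mM EDTA, 0.1 mg/ml BSA, 1mM TCEP, 0.01% Tween-20.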
For orientation: qHTS replaces the single test concentration by a dilution series.

Experiment [2] has as its target DNA dC->dU-editing enzyme APOBEC-3G (Homo sapiens) (UniProt Q9HC16). Kind of experiment: qHTS for inhibitors of Vif-A3G interactions: Validation (AID 588379; active = well fitted inhibition curve with a large enough effect; note: 0% is about no effect). In outline: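 HeLa cells stably expressing Vif and A3G-eYFP, 700 cells/well, incubated overnight at 37 deg C, then exposed to compound overnight at 37 deg C. Inhibition of Vif-mediated degradation read as increased yellow fluorescence (Ex 488/Em 500-530) by laser-scanning cytometry.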

The target of experiment [3] is Glucocorticoid receptor (Homo sapiens) (UniProt P04150). Put plainly: qHTS assay for small molecule agonists of glucocorticoid receptor signaling (AID 588532; active = well fitted curve in the direction sought with a large enough effect in the signal ratio, with a control signal flat; the % refers to the signal ratio;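 note: 100% = dexamethasone at 0.1 µM and 0% = DMSO only wells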). Particulars: HeLa MMTV-bla, beta-lactamase ratio, agonist, 18 h; stronger effect = higher value; percent of dexamethasone control, DMSO zero. In outline: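 Agonist-mode qHTS: GRE-driven beta-lactamase in HeLa cells exposed 18 h to titrated compounds (up to 92 uM), then CCF4 ratio read after 2 h at RT; Hill-fitted EC50, efficacy relative to 0.1 uM dexamethasone.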
Sequence of Glucocorticoid receptor (Homo sapiens) (P04150 whole entry, looked up): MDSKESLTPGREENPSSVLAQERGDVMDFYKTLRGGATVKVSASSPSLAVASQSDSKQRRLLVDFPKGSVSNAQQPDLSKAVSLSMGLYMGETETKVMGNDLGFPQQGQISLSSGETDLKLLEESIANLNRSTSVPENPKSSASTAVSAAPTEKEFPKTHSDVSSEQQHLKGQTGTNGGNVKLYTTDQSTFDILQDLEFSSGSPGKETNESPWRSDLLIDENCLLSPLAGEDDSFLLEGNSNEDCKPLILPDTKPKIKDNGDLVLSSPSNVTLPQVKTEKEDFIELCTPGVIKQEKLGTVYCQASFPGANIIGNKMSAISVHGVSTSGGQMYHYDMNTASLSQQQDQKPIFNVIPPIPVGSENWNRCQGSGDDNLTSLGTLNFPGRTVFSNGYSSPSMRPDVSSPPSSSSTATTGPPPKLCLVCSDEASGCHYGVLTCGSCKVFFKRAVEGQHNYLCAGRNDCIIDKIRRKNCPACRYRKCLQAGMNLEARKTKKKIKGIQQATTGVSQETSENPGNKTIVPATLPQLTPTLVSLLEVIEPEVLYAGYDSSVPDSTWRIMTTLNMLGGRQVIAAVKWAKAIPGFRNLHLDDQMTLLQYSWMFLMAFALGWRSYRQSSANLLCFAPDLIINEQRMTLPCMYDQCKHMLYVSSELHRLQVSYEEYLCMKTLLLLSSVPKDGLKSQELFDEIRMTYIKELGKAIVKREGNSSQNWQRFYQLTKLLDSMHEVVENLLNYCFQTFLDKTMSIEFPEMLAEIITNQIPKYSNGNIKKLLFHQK

Experiment [4] has the same target. Put plainly: qHTS assay for small molecule antagonists of glucocorticoid receptor signaling (AID 588533; active = well fitted inhibition curve with a large enough effect in the signal ratio, with a control signal flat, not every such curve was filed as active; the % refers to the signal ratio;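 note: cells stimulated with 2 nM dexamethasone as agonist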; note: potency is the fitted concentration of half-maximal effect). In outline:
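Antagonist-mode qHTS: compound titrations added to GRE-bla HeLa cells, then dexamethasone 2 nM final; 18 h, 37 C. CCF4 FRET fluorescence normalized to dexamethasone and DMSO; IC50 from Hill fit.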

The target of experiment [5] is Vitamin D3 receptor (Homo sapiens) (UniProt P11473). Kind of experiment: qHTS assay for small molecule agonists of vitamin D receptor signaling (AID 588543).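 Note: 0% = DMSO basal and 100% = reference agonist control.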 In outline:
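GeneBLAzer VDR-UAS-bla HEK293T cells in 2% charcoal-stripped FBS medium were dosed with compound titrations for 16 h at 37 °C; CCF4 β-lactamase readout (405 nm ex, 460/530 nm em). EC50 and efficacy from Hill fits, normalized to 50 nM calcitriol (100%) and DMSO (0%).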

Experiment [6] addresses Thyroid hormone receptor beta (Homo sapiens) (UniProt P10828). Put plainly: qHTS assay for small molecule agonists of thyroid hormone receptor beta signaling (AID 588545).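 Note: 0% = DMSO only and 100% = 10 nM T3.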 In outline:
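Stimulation of a TR-driven beta-lactamase reporter was quantified in GripTite HEK 293 cells. Compound series ran for 18 hrs; curves were normalized to T3 and DMSO controls and fitted to yield EC50.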

For experiment [7], the target named is Estrogen receptor (Homo sapiens) (UniProt P03372). Put plainly: qHTS assay for small molecule antagonists of estrogen receptor alpha signaling (AID 588513; active = well fitted curve in the direction sought with a large enough effect in the signal ratio, with a control signal flat, not every such curve was filed as active; the % refers to the signal ratio; note: % is set by controls: 0 for no effect and ±100 for the full control effect). In outline:
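ER-alpha-UAS-bla GripTite HEK 293 cells in medium with 2% charcoal/dextran-treated FBS were preincubated 4 h at 37 C, dosed with compound (1:2 titration), stimulated with 0.5nM 17-beta-estradiol for 18 h, then read by CCF4 beta-lactamase fluorescence.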

Experiment [8] has as its target Bile acid receptor (Homo sapiens) (UniProt Q96RI1). Put plainly: qHTS assay for small molecule antagonists of farnesoid X receptor signaling (AID 588526). Note: % is set by controls: 0 for no effect and ±100 for the full control effect. In outline:
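Beta-lactamase reporter antagonist mode: HEK293T FXR-UAS-bla cells, titrated compound, CDCA stimulation, 16 h 37 C, CCF4 dye 2 h RT. Data normalized to CDCA 50 uM and DMSO; Hill-fit IC50.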

Experiment [9] in a line: qHTS assay for small molecule antagonists of peroxisome proliferator-activated receptor delta signaling (AID 588535; active = well fitted inhibition curve with a large enough effect in the signal ratio, with a control signal flat, not every such curve was filed as active; the % refers to the signal ratio;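 for max response: cells co-treated with a PPAR-delta agonist as stimulator during compound exposure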). The conditions noted are these: HEK293T PPARd-UAS-bla, beta-lactamase FRET ratio, 18 h; 460 nm channel. In outline:
(§1)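 HEK293T PPAR-delta-UAS-bla cells, 4000/well, 2% charcoal/dextran FBS; 5 h 37 C; cpd titration; 18 h 37 C; CCF4 2 h RT; FI 460/530 nm; Hill fit → IC50, efficacy.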

Experiment [10] has as its target Peroxisome proliferator-activated receptor delta (Homo sapiens) (UniProt Q03181). The description is as above. In outline:
as §1

Experiment [11] has as its target Peroxisome proliferator-activated receptor gamma (Homo sapiens) (UniProt P37231). Put plainly: qHTS assay for small molecule agonists of peroxisome proliferator-activated receptor gamma signaling (AID 588536; active = well fitted curve in the direction sought with a large enough effect in the signal ratio, with a control signal flat, not every such curve was filed as active; the % refers to the signal ratio;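 note: 0% = DMSO basal wells and 100% = rosiglitazone at 2 µM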). In outline: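 Test agents, titrated, stimulated HEK293 UAS-bla cells overnight (16 h, 37 C). Substrate CCF4 was then added for two hours at room temperature before fluorescence reading.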

A short description of experiment [12]: qHTS assay for small molecule agonists of retinoid X receptor alpha signaling (AID 588544).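 For activation: 0% = DMSO basal wells and 100% = reference agonist.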 The conditions noted are these: HEK293T RXRa-UAS-bla, beta-lactamase reporter, 18 h; 530 nm emission.
The target of experiment [13] is Retinoic acid receptor RXR-alpha (Homo sapiens) (UniProt P19793). The experiment is described as above.
Sequence of Retinoic acid receptor RXR-alpha (Homo sapiens) (P19793 whole entry, looked up): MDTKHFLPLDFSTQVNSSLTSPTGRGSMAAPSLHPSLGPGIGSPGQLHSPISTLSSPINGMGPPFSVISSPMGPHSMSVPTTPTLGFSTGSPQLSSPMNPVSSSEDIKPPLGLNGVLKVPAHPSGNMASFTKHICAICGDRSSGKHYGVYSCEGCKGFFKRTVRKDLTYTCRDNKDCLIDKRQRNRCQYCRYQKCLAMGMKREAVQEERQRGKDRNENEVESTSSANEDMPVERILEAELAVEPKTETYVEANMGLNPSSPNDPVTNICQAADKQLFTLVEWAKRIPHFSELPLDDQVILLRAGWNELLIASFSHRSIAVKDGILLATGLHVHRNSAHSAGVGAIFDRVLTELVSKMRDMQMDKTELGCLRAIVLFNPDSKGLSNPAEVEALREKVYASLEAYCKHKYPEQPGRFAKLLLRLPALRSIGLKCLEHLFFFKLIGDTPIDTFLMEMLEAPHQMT
Experiment [14] in a line: qHTS assay for small molecule antagonists of retinoid X receptor alpha signaling (AID 588546; active = well fitted inhibition curve with a large enough effect in the signal ratio, with a control signal flat, not every such curve was filed as active; the % refers to the signal ratio;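 note: cells stimulated with 9-cis-retinoic acid as agonist; % is set by controls: 0 for no effect and ±100 for the full control effect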). Particulars: HEK293T RXRa-UAS-bla, beta-lactamase ratio, antagonist mode; measured here: W530 green channel, cytotoxicity proxy. In outline: (§2)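 Beta-lactamase reporter inhibition, read as CCF4 fluorescence ratio (ex 405, em 460/530 nm) after 2 h at RT. HEK293T UAS-bla cells, 2500/well, were stimulated with 9-cis-RA at 500 or 100 nM final alongside test compound for 18 h at 37 C.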

The target in experiment [15] is Retinoic acid receptor RXR-alpha (Homo sapiens) (UniProt P19793). The experiment is described as above. The conditions noted are these: HEK293T RXRa-UAS-bla, beta-lactamase ratio, antagonist mode. In outline:
as §2

Experiment [16] addresses Vitamin D3 receptor (Homo sapiens) (UniProt P11473). Put plainly: qHTS assay for small molecule antagonists of vitamin D receptor signaling (AID 588541).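 Note: receptor activated by calcitriol during compound treatment; series mostly up to about 77 µM; % is set by controls: 0 for no effect and ±100 for the full control effect.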 In outline: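 Antagonist-mode beta-lactamase reporter assay: HEK293T VDR-UAS-bla cells were exposed to titrated compound alongside 1-alpha,25-dihydroxyvitamin D3 at 3 nM final for 16 h. Values were normalized to the 50 nM agonist control and DMSO basal, with IC50 and efficacy from Hill equation fits.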

SMILES strings stand for the structures. Values joined by “and” are separate entries in the source; they are usually repeats but may differ in a detail not shown here. Equal values may be shown once. Results filed as inconclusive are left out. Active and inactive are the calls of the source. Unless noted, calls come from the whole dose curve.

Sequence of Vitamin D3 receptor (Homo sapiens) (P11473 whole entry, looked up): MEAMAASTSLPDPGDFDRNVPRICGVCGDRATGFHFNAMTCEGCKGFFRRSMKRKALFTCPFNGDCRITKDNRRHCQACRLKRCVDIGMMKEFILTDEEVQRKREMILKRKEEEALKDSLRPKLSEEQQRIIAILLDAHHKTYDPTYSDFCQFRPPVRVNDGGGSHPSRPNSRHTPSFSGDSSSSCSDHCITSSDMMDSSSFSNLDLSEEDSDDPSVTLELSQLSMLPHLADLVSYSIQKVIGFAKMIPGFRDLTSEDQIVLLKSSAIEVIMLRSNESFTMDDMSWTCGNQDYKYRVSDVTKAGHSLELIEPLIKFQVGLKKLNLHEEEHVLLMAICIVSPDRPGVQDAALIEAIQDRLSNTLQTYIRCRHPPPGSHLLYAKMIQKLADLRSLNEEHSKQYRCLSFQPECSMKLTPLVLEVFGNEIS
Sequence of Thyroid hormone receptor beta (Homo sapiens) (P10828 whole entry, looked up): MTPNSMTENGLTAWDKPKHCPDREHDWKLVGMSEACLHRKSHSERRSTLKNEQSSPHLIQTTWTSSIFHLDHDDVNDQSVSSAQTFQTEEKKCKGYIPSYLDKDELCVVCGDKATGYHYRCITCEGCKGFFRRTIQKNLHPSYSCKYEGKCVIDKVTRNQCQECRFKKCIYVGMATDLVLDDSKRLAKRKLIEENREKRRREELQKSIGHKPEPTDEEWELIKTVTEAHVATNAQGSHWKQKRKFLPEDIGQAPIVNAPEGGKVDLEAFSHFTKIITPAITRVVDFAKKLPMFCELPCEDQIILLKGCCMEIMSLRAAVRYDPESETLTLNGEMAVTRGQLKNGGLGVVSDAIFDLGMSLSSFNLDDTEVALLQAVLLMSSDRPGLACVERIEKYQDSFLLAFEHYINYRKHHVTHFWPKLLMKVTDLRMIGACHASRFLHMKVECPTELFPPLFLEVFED
Sequence of Ubiquitin carboxyl-terminal hydrolase 1 (Homo sapiens) (O94782 whole entry, looked up): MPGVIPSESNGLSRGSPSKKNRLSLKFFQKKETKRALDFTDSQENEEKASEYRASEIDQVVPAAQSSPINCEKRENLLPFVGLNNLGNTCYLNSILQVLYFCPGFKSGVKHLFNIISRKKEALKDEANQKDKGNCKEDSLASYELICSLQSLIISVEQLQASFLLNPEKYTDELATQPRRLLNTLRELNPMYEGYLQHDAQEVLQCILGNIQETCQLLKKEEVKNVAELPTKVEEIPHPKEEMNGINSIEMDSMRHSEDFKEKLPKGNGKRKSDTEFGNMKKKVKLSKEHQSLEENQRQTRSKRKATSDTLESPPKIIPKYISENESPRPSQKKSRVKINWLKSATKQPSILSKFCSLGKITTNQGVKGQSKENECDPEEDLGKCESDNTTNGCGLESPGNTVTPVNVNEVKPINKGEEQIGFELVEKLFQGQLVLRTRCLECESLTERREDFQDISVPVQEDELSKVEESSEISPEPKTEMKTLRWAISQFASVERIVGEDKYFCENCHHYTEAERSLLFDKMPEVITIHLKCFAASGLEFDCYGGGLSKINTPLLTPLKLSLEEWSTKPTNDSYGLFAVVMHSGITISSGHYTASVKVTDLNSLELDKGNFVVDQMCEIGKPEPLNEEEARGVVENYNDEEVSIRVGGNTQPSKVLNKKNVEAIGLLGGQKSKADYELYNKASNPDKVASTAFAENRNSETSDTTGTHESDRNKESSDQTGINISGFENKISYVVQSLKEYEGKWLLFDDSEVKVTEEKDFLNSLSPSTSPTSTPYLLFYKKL
Sequence of Peroxisome proliferator-activated receptor delta (Homo sapiens) (Q03181 whole entry, looked up): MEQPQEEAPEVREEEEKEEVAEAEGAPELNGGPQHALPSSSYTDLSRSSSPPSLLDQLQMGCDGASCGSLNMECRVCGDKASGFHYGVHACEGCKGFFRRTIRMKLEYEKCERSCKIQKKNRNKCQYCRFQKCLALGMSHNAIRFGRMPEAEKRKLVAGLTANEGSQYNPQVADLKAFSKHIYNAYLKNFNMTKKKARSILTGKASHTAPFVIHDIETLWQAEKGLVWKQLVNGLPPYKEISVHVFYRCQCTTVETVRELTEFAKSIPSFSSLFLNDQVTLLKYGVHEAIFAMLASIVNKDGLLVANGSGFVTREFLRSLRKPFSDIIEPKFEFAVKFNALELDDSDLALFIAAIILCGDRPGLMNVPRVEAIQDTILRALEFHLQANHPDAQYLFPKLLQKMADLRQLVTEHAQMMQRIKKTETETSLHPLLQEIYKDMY
Sequence of Peroxisome proliferator-activated receptor gamma (Homo sapiens) (P37231 whole entry, looked up): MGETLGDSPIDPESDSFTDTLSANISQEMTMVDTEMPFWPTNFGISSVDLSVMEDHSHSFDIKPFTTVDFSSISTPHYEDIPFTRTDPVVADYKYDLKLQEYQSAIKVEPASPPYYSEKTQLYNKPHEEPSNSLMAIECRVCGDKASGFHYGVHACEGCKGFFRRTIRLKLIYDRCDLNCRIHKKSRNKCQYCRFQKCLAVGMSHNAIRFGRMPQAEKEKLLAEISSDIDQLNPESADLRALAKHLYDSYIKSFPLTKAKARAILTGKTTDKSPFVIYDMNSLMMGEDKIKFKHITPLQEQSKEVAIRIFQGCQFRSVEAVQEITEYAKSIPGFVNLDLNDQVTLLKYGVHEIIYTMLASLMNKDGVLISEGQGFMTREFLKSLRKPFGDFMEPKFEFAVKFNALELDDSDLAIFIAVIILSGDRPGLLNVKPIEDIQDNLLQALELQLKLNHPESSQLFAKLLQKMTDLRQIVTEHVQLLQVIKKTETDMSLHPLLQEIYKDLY
Sequence of Bile acid receptor (Homo sapiens) (Q96RI1 whole entry, looked up): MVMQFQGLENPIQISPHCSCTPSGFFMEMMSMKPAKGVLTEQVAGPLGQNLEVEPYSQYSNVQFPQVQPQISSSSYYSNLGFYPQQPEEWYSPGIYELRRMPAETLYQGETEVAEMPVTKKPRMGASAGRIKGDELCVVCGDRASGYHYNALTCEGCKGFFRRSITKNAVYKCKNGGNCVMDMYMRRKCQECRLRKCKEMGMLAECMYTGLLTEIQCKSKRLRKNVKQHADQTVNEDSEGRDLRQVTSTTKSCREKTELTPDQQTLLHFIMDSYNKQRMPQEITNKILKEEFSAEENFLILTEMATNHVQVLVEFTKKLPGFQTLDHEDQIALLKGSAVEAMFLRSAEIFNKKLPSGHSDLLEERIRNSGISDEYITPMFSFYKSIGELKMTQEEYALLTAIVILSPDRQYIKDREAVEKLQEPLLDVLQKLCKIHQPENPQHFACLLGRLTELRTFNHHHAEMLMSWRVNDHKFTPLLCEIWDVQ
Sequence of Estrogen receptor (Homo sapiens) (P03372 whole entry, looked up): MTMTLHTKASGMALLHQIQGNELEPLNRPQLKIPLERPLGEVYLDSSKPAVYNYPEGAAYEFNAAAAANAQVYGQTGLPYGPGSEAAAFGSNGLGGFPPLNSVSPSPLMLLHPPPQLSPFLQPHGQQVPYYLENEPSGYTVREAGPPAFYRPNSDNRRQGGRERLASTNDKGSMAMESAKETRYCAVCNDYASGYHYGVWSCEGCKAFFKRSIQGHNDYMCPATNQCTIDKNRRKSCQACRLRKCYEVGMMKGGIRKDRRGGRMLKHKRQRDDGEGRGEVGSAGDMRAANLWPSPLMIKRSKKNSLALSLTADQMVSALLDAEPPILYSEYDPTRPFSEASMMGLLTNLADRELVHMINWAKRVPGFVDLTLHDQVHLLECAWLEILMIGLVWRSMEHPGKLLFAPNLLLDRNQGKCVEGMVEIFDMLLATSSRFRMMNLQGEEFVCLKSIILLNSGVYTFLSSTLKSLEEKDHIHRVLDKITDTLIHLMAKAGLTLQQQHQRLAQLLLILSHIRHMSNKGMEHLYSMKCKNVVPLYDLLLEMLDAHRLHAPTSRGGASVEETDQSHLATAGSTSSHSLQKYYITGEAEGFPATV

Consider `C[C@H]1O[C@@H](O[C@H]2[C@@H](O)C[C@H](O[C@H]3[C@@H](O)C[C@H](O[C@H]4CC[C@@]5(C)[C@H](CC[C@@H]6[C@@H]5C[C@@H](O)[C@]5(C)[C@@H](C7=CC(=O)OC7)CC[C@]65O)C4)O[C@@H]3C)O[C@@H]2C)C[C@H](O)[C@@H]1O`, for which the Potency entry in [1] is “inactive”. Further, the compound was classed as inactive in [2], in experiment [5] and in [6]. In [3], the activation was -7.98% (inactive). Besides, the Potency in [4] is 1 µM (active) and 562 nM (active).
On to `CC(=O)Oc1cccc(C(=O)O)c1OC(C)=O`, for which, in [1], the Potency entry is “inactive”.
As for `COc1ccc(C[C@H](C)NC[C@@H](O)c2ccc(O)c(NC=O)c2)cc1`, in experiment [1], the Potency result was “inactive”. Besides, the outcome in experiment [2] was inactive.
As for `NCCO/C=C/[C@H](N)C(=O)O`, the Potency entry in experiment [1], in experiment [7] and in experiment [4] was “inactive” in each case. The result in experiment [8], in experiment [10], in experiment [11], in experiment [13] and in [6] was inactive. The activation in experiment [3] was -5.2% (inactive). Further, the max response is -3.12% in experiment [9], -3.57% in experiment [12], -8.31% in experiment [14] and -9.4% (inactive) in [15].
On to `CN(C)CCC=C1c2ccccc2C(C)(C)c2ccccc21`, for which, in experiment [1], the Potency was 56.2 µM (active).
Still for that read-out and setting: the entry for `O=C(O)c1ccc(NC(=O)[C@H](Cc2ccc(O)cc2)NC(=O)c2ccccc2)cc1` is “inactive”.
As to `CC1=CCC2CC1C2(C)C` (stereo not drawn), the Potency entry in [1], in experiment [7] and in [4] was “inactive” each time. Moreover, the activation in experiment [3] is 3.24% (inactive). Besides, the max response in experiment [9] was -1.04%; in experiment [12], -0.211%; in experiment [14] it was -2.11%; in [15] it was 2.29% (inactive). The call in experiment [10], in experiment [11], in experiment [16], in experiment [5], in [13] and in experiment [6] was inactive.
In the case of `C=C(C)C1CC=C(C)CC1` (stereo not drawn), the Potency entry in experiment [1], in experiment [7] and in experiment [4] was “inactive” each time. For the same compound, in experiment [3], the activation was -1.86% (inactive) and -2.03% (inactive). Moreover, the result in experiment [16], in experiment [5] and in experiment [13] was inactive. Besides, the max response in experiment [12] is 2.14%; in experiment [14], 0.388% and 6.57%; in experiment [15], 2.38% (inactive) and 15.2% (inactive).
`OCC(O)CO`: the Potency result in experiment [1], in experiment [7] and in [4] was “inactive” each time. For the same compound, the call in experiment [8], in [10], in experiment [11], in [16], in [5] and in experiment [13] was inactive. Moreover, the compound was called inactive in experiment [6]. In [3], the activation is 2.41% (inactive) and -1.45% (inactive). In addition, the max response is -8.63% in experiment [9]; -13.7% and 0.479% in experiment [12]; -6.53% and 10.4% in experiment [14]; 0.797% (inactive) and 12.5% (inactive) in [15].
